PubChem BioAssay AID686978 (National Center for Advancing Translational Sciences (NCATS), 2013)
Hit rate of the full screen: of about 420,000 compounds, about 64,000 (15%) were called active. Inconclusive results (about 27%) are left out. Calls come from the whole dose curve; as a rule, active = well fitted inhibition curve with a large enough effect; inconclusive = small, poorly fitted or top-dose-only effect; inactive = flat fitted curve, though single readings scatter. A selection follows. Entries that show only a call come without a potency.

Test: qHTS for Inhibitors of human tyrosyl-DNA phosphodiesterase 1 (TDP1): qHTS in cells in absence of CPT; note: nearly all actives have a fitted effect of over 55% in size
Conditions: DT40 Tdp1-/- hTDP1 cells, no CPT, ATP luminescence, 48 h; activity change, negative = growth inhibition: at 46.2 µM (top of the series)
How it was run: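 A cellular qHTS used chicken DT40 cells lacking endogenous Tdp1 but carrying stably transfected human TDP1. Compounds were applied without camptothecin, and cell growth kinetics were judged by ATP-dependent luminescence after ≥48 hr.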
Potency is the fitted concentration of half-maximal effect.

Row | SMILES | Potency
1 | COc1ccc(S(=O)(=O)N2CCC(C(=O)NCCC(=O)NCCc3cccc(F)c3)CC2)cc1 | inactive
2 | CN(C)CCN(C(=O)CN1C(=O)c2ccccc2C1=O)c1nc2cc3c(cc2s1)OCCO3 | inactive
3 | COc1ccccc1-n1c(SCC(=O)O)nc2sc3c(c2c1=O)CCC3 | inactive
4 | Cn1c(C(=O)Nc2cccc(C(F)(F)F)c2)cc2c(=O)n3ccccc3nc21 | 9.2 µM (active)
5 | CN(C)S(=O)(=O)N1CCN(c2ccc([N+](=O)[O-])cc2)CC1 | inactive
6 | Cc1ccccc1C(=O)NNC(=O)CN1C(=O)c2ccccc2C1=O | inactive
7 | Cc1cccc(NC(=O)c2cc(N3C(=O)CCC3=O)ccc2Cl)n1 | inactive
8 | CC(C)Cn1c(N)c(C(=O)NCc2cccs2)c2nc3ccccc3nc21 | 20.6 µM (active)
9 | Cc1cc(C)cc(NC(=O)N(C)Cc2ccccc2)c1 | inactive
10 | CN(CC(=O)Nc1ccccc1C(F)(F)F)C(=O)Cc1ccccc1F | inactive
11 | CSCCC(NC(=O)COc1ccccc1)C(=O)OCC(=O)c1cc2ccccc2o1 (centres undefined) | inactive
12 | Cc1ccc(CSCCNC(=O)CN(c2ccc(F)cc2)S(C)(=O)=O)cc1 | inactive
13 | O=C(OCC(=O)N1CCN(C(=O)c2ccco2)CC1)c1c(Cl)cccc1Cl | inactive
14 | COc1cccc(NC(=O)CN(C)C(=O)CSC(=S)N2CCCC2)c1 | inactive
15 | COc1cccc(OC)c1C(=O)Nc1sc2c(c1C(N)=O)CCCC2 | inactive
16 | Nc1cccnc1Sc1ccccc1 | inactive
17 | CCCc1c(C(=O)Nc2ccc(F)cc2)cnn1-c1ccccc1 | 14.6 µM (active)
18 | COc1cc(/C=C/C(=O)O)cc(S(=O)(=O)Nc2ccccc2C(=O)NCCc2ccccc2)c1OC | inactive
19 | CC(C)(C)c1cc(=O)n2c(nc3ccccc32)[nH]1 | inactive
20 | COc1ccc(C2c3c(oc4ccccc4c3=O)C(=O)N2Cc2ccc3c(c2)OCO3)cc1 (centres undefined) | inactive
21 | Cc1ccc(CC2S/C(=C(/C#N)C(=O)N3CCOCC3)N(c3ccccc3)C2=O)cc1 (centres undefined) | inactive
22 | CCOC(=O)N1CCN(C(=O)COc2ccc(Br)cc2)CC1 | inactive
23 | CCN1C(=O)[C@H]2[C@@H](c3ccc(C(F)(F)F)cc3)N[C@]3(CCCN(Cc4ccc(Br)cc4)C3=O)[C@H]2C1=O | 9.2 µM (active)

Row | SMILES | Potency
24 | Cc1cc(C)c(C#N)c(SCS(=O)c2ccc(C(C)(C)C)cc2)n1 (centres undefined) | inactive
25 | C[C@H](CO)N1C[C@H](C)[C@@H](CN(C)C(=O)Nc2ccc3c(c2)OCO3)Oc2c(cccc2N(C)C)C1=O | inactive
26 | CN(C)/C=C(/C(=O)c1ccccc1Cl)S(C)(=O)=O | inactive
27 | Cn1c(=O)[nH]c2c(c(C(=O)O)nn2C)c1=O | inactive
28 | COc1cc(C(=O)NC(=S)NCc2ccco2)cc(OC)c1OC | 20.6 µM (active)
29 | S=C(Nc1ccc2c(c1)OCO2)N1CCCC1 | inactive
30 | COC(C(=O)NCc1ccccc1C)c1ccccc1 (centres undefined) | inactive
31 | CCC(=O)N1CCc2cc(S(=O)(=O)NC(Cc3ccccc3)C(=O)NCc3ccc(C)cc3)ccc21 (centres undefined) | inactive
32 | COc1ccccc1C1/C(=C(/O)c2ccc(C)cc2)C(=O)C(=O)N1Cc1ccco1 (centres undefined) | inactive
33 | CC(NC(=O)c1ccccc1C(=O)O)c1ccc(-n2ccnc2)cc1 (centres undefined) | inactive
34 | Cc1cc(NC(=O)c2cccc(Cl)c2)ccc1-c1cc2ccccc2oc1=O | 23.1 µM (active)
35 | c1cncc(-c2nnc3n2C2(CCCCC2)Cc2ccccc2-3)c1 | inactive
36 | CC(=O)OCC(=O)[C@@]1(O)CCC2C3CCC4=CC(=O)CC[C@@]4(C)[C@]3(F)C(O)C[C@]21C (some centres undefined) | inactive
37 | CCCn1c(=O)c2[nH]c(C3CCCC3)nc2n(CCC)c1=O | inactive
38 | CCOc1cc(C(=O)Nc2c(C)ccc3nsnc23)cc(OCC)c1OCC | inactive
39 | Cc1ccccc1C(=O)N1CCC(C(=O)Oc2ccc(C#N)cc2)CC1 | inactive
40 | CN1C(=O)/C(=C/c2ccc(C(=O)NC3CCCC3)cc2)Oc2ccccc21 | 10.3 µM (active)
41 | O=C(NC(=S)NC1CCS(=O)(=O)C1)c1cccc([N+](=O)[O-])c1 (centres undefined) | inactive
42 | O=C(CNC(=O)c1cc(=O)[nH]c2ccccc12)Nc1ccc(F)c(F)c1 | inactive
43 | CCOc1c(Nc2cccc(Cl)c2)c(=O)c1=O | inactive
44 | O=C1CN(C(=O)CN2C(=O)NC3(CCCCC3)C2=O)c2ccccc2N1 | inactive
45 | COc1cccc(/C=N/Nc2ccc(S(=O)(=O)Nc3ccccc3C(=O)O)cc2[N+](=O)[O-])c1O | inactive
46 | O=C(Nc1c2c(nn1-c1cccc(Cl)c1)CS(=O)(=O)C2)c1cccs1 | inactive

Row | SMILES | Potency
47 | COc1ccc(CNS(=O)(=O)c2ccc(-c3cnc(C4CC4)o3)cc2)cc1 | 13 µM (active)
48 | CC(C)[C@H](CO)Nc1nc(Nc2cc(N)cc(Cl)c2)c2ncn(C(C)C)c2n1 | 2.99 µM (active)
49 | CCOC(=O)C1CCN(c2ncnc3c2c(-c2ccccc2)cn3-c2ccc(C)cc2)CC1 | 18.4 µM (active)
50 | CC(C)Oc1ccc(CCc2n[nH]c(=S)n2Cc2ccccc2)cc1 | 20.6 µM (active)
51 | CCOc1ccc(CCN2C(=O)C(=O)N([C@@H](Cc3ccc(O)cc3)CN3CCC[C@H]3CN3C(=O)C(=O)NC[C@@H]3CC(C)C)C[C@@H]2Cc2ccccc2)cc1 | inactive
52 | O=C1C2(c3ccccc3)CN(CCCO)CC1(c1ccccc1)CN(CCCO)C2 | inactive
53 | COc1ccc2oc(C(=O)NCc3ccco3)c(C)c2c1 | inactive
54 | CN(C)CC(C)(C)CNC(=O)c1cc(Br)cc(Br)c1O | inactive
55 | Cc1cc(S(=O)(=O)NCC(C)C)ccc1OCC(=O)NC1CC1 | inactive
56 | C[N+]1(CCNC(=O)/C=N/O)CCCCC1 | inactive
57 | CC(=O)c1cccc(NC(=O)c2nc(-c3ccccc3)n(-c3cccc(C)c3)n2)c1 | 10.3 µM (active)
58 | CC1(C(=O)NS(=O)(=O)c2cccs2)CCN1C(=O)Cc1ccc(-c2ccccc2)cc1 (centres undefined) | inactive
59 | CSCC[C@H](NC(=O)NCCc1ccc(F)cc1)C(=O)O | inactive
60 | CCCS(=O)(=O)NC(=O)C1(C)CCN(C(=O)c2sccc2C)C1 (centres undefined) | inactive
61 | O=C1c2cccc3cccc(c23)C(=O)N1c1cccc(O)c1 | inactive
62 | CC1CCN(c2ccc(S(=O)(=O)Nc3cc(C(=O)O)cc(C(=O)O)c3)cc2[N+](=O)[O-])CC1 | inactive
63 | N#CC1(Nc2ccc(-c3ccc(Cl)cc3)cc2)CCCC1 | inactive
64 | Cc1ccccc1Nc1nnc(SCC(=O)c2cc3ccccc3o2)s1 | inactive
65 | Cc1ccc(S(=O)(=O)N2CCN(c3ccccc3)CC2)cc1C | inactive
66 | COc1ccc2[nH]c3c(C)c4cc[n+](C)cc4c(C)c3c2c1 | 0.259 µM (active)
67 | Cn1c(SCC(=O)c2ccccc2)ncc(C(=O)Nc2ccc(F)cc2)c1=O | inactive
68 | Cn1nc(-c2ccccc2)c(CSc2cccc(Cl)c2)c1Cl | 18.4 µM (active)
69 | Cc1ccc(NC(=O)N2CCC(O)(c3cccnc3)CC2)cc1 | inactive
